SMILES strings stand for the structures. About 4,000 (25%) of roughly 16,000 compounds were called active. About 26% were inconclusive and are not listed. Calls follow the shape of the dose curve; as a rule, active = well fitted curve in the direction sought with a large enough effect; inconclusive = small, poorly fitted or top-dose-only effect, or effect the other way; inactive = no such curve, though single readings can be large or run the other way. A selection follows.
% is scaled to controls: 0 for no effect and ±100 for the full control effect.

Sequence of Cytochrome P450 2C9 (Homo sapiens) (P11712 whole entry, looked up): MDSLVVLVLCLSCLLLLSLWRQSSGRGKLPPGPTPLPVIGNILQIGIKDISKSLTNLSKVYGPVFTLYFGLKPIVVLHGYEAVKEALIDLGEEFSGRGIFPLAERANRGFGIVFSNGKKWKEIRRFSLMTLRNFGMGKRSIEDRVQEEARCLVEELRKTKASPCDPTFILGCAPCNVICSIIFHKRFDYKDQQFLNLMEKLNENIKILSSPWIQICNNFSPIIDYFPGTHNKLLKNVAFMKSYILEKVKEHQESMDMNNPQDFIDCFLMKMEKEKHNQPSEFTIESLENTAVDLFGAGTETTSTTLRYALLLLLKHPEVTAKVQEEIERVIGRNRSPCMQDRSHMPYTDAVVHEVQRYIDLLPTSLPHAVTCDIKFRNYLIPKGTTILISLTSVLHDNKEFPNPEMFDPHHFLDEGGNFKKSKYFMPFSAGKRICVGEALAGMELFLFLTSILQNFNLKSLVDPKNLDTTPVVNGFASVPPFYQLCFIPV

The assay concerns the target Cytochrome P450 2C9 (Homo sapiens) (UniProt P11712). Put plainly: Cytochrome panel assay with activity outcomes. The following applies: recombinant CYP, pro-luciferin dealkylation, luminescence, p450-cyp2c9; series mostly up to 57.1 µM; activity, negative = inhibition: at the top concentration.
For `COc1ccc(-n2c(=O)c(C)nc3cnc(OC)nc32)cc1`, the “activity, negative = inhibition” value was -17.6% (inactive).
On the same count and under the same terms, the value for `O=S(=O)(O)c1ccc(N=Nc2ccc3c(S(=O)(=O)O)cccc3c2O)c2ccccc12` was -12.3% [at 11.4 µM] (inactive).
Regarding `CS(=O)(=O)N1CCC[C@@]2(CCN(Cc3nccs3)C2)C1`, the “activity, negative = inhibition” value is -13.9% (inactive).
In the case of `COCCn1c(=O)c(-c2ccc(Cl)cc2)nc2cnc(N3CCOCC3)nc21`, the “activity, negative = inhibition” value is -14.6% (inactive).
Regarding `N[C@@H](CSCc1ccccc1)C(=O)O`, the activity, negative = inhibition was 11.8% [at 11.4 µM] (inactive).
For `Oc1cc(O)c2c(c1)O[C@H](c1ccc(O)c(O)c1)[C@@H](O)[C@@H]2c1c(O)cc(O)c2c1O[C@@H](c1ccc(O)c(O)c1)[C@H](O)C2`, the activity, negative = inhibition is -22.1% [at 11.4 µM] (inactive).
Take `Brc1ccc(-c2csc(N3CCC(c4ccccc4)C3)n2)cc1` (configuration not stated): the AC50 is 10 µM (active).
Regarding `O=C(Nc1ccccc1)N1CCCC(c2nc(-c3ccc(F)cc3)no2)C1` (configuration not stated), the AC50 is 14.1 µM (active).
On the same count and under the same terms, the value for `CN1CCN(c2ncc3ncc(=O)n(Cc4cccs4)c3n2)CC1` was “inactive”.
Turning to `CSc1nnc(-c2sccc2OCc2ccccc2)n1C`, the AC50 is 17.8 µM (active).
Take `COC(=O)C(NC(=O)c1ccc(F)cc1)(Nc1ncc(S(=O)(=O)c2ccc([N+](=O)[O-])cc2)s1)C(F)(F)F` (configuration not stated): the AC50 is 3.55 µM (active).
For `CNc1nc(-c2ccccc2OC)nc2ccccc12`, the activity, negative = inhibition is 7.89% [at 2.29 µM] (inactive).
Consider `CC(=O)N1CCN(C(=O)CC2OC(=O)c3ccccc32)CC1` (configuration not stated), for which the AC50 is 15.8 µM (active).
With `CO/N=C(/CNC(=O)c1ccc(Cl)cc1Cl)c1ccc(Cl)cc1`, the AC50 is 1.12 µM (active).
Consider `Cc1cc(Cl)ccc1Nc1sc(C(=O)c2cc3cc(Cl)ccc3o2)c(N)c1C#N`, for which the AC50 is 1.26 µM (active).
Take `CCn1c(SCC(=O)Nc2ccccc2C(=O)OC)nnc1-c1ccc(N)cc1`: the AC50 was 22.4 µM (active).
As for `COc1ccccc1-c1nccc(NCc2ccccc2)n1`, the activity, negative = inhibition was 4.32% [at 2.29 µM] (inactive).
Turning to `CN(C)c1ncc2ncc(=O)n(CCc3ccccc3)c2n1`, the AC50 is 6.31 µM (active).
Take `CN1CCc2cc(Cl)c(O)cc2[C@@H](c2ccccc2)C1`: the “activity, negative = inhibition” value was 18.4% (inactive).
The same measure, in the same setting: the value for `CC(=O)OC[C@@H]1O[C@@H](O/N=C2/C[C@@H](O)[C@@H](O)[C@@H]3[C@@H]4C(=O)N(C5CCCCC5)C(=O)[C@H]4CC[C@H]23)[C@H](OC(C)=O)[C@H](OC(C)=O)[C@@H]1OC(C)=O` was 9.42% [at 11.4 µM] (inactive).
As for `COCCNc1nc(-c2ccccc2C)nc2ccccc12`, the activity, negative = inhibition was -5.55% [at 2.29 µM] (inactive).
Same read-out and setting: for `Cc1ccccc1NC(=O)c1cnc(Nc2nc3ccccc3s2)nc1C` the value was -2.78% (inactive).
`CCCCNC(=O)C(=O)c1ccccc1NC(C)=O`: the “activity, negative = inhibition” value was 16.8% (inactive).
The same measure, in the same setting: the value for `CN1CCN(c2ncc3nc(-c4cn(C)c5ccccc45)c(=O)n(-c4ccccc4)c3n2)CC1` was -8.3% (inactive).
As for `CN(C)C(=O)c1ccc(-c2nccc(Nc3ccc(F)cc3)n2)cc1`, the activity, negative = inhibition was -2.83% [at 2.29 µM] (inactive).
For `O=C(O)C1CCN(c2ncccn2)CC1`, the “activity, negative = inhibition” value was -6.56% (inactive).
Still for that read-out and setting: the value for `C=CC[C@H](N)C(=O)O` was -11% (inactive).
Regarding `CCOC(=O)CNc1c(-c2ccccc2)nc2ccc(Cl)cn12`, the AC50 was 2.82 µM (active).
Consider `CCNc1ncc2nc(-c3cn(C)c4ccccc34)c(=O)n(Cc3cccs3)c2n1`, for which the AC50 is 20 µM (active).
For `Nc1ccc(CCNc2ncnc3c2ncn3[C@@H]2O[C@@H](CO)[C@H](O)[C@@H]2O)cc1`, the “activity, negative = inhibition” value was -10.3% (inactive).
As to `Cn1c(/C=N/NC(=O)c2ccccc2Br)nc2ccccc21`, the AC50 is 2 µM (active).
`COc1ccc2nc(N3C(=O)CC(Cc4ccc(Cl)cc4)C3=O)sc2c1` (configuration not stated): the AC50 is 12.6 µM (active).
In the case of `CC(=O)NNc1cccc(Cl)n1`, the “activity, negative = inhibition” value was -15.4% (inactive).
For the molecule `CN(C(=O)C(Cl)Cl)c1ccc(OC(=O)c2ccco2)cc1`, the activity, negative = inhibition is 7.39% [at 25.6 µM] (inactive).
`CCC(C)(C)N=C(NC#N)Nc1cccnc1`: the “activity, negative = inhibition” value is 20.6% (inactive).
Regarding `Clc1ccc(CSCCc2ccncc2)cc1Cl`, the AC50 is 0.0794 µM (active).
On the same count and under the same terms, the value for `CN(C)C(=C(C#N)C#N)N1CCN(c2ccc(Cl)c(Cl)c2)CC1` was 12.6 µM (active).
Turning to `Cc1cccc(NC(=O)CSc2nnc(-c3ccco3)c(-c3ccco3)n2)c1C`, the AC50 was 1.78 µM (active).
`COC(=O)N1CCC[C@@]2(CCN(c3ncccn3)C2)C1`: the AC50 result is “inactive”.
`CC(C)(C)NC(=O)CN(Cc1cccs1)C(=O)CCC(=O)Nc1nccs1`: the “activity, negative = inhibition” value is -15.4% (inactive).
Consider `S=C(Nc1ccccc1)N1CCCCC1`, for which the “activity, negative = inhibition” value was -28.5% (inactive).
Consider `COc1ccccc1-c1ccc2ncnc(NCCNC(C)=O)c2c1`, for which the activity, negative = inhibition was -2.65% [at 2.29 µM] (inactive).
Regarding `O=C(Nc1ncc(Cc2ccccc2)s1)C1COc2ccccc2O1` (configuration not stated), the concentration at half-maximal activity (AC50) was 6.31 µM (active).
In the case of `Cc1cc2nc(CCN(C(=S)NCC(C)C)C3CCCC3)[nH]c2cc1C`, the AC50 is 7.94 µM (active).
On to `CC(=O)NCCNc1nc(-c2ccccc2Cl)nc2ccccc12`, for which the “activity, negative = inhibition” value is 15.4% [at 2.29 µM] (inactive).
As for `CCOC(=O)N/N=C/c1ccc(F)cc1`, the “activity, negative = inhibition” value is -11% (inactive).
As to `O=C(O)C(=O)/C=C(\O)c1ccc(Br)cc1`, the activity, negative = inhibition was -19.1% [at 11.4 µM] (inactive).
`Cc1ccccc1CSc1nccn1-c1ccccc1`: the AC50 is 7.08 µM (active).
With `Cc1ccnc(N)c1`, the “activity, negative = inhibition” value was 28.1% (inactive).
As for `Cc1ccc(C(=O)Nc2ccc(Cc3ccncc3)cc2)cc1[N+](=O)[O-]`, the concentration at half-maximal activity (AC50) is 0.631 µM (active).
In the case of `C=CC1=C(C)C2=Cc3c(C=C)c(C)c4[n]3[Sn+2][n]3c(c(C)c(CCC(=O)O)c3=CC3=NC(=C4)C(C)=C3CCC(=O)O)=CC1=N2`, the “activity, negative = inhibition” value was -7.28% (inactive).
`CC(=O)Nc1c(C(=O)N2CCOCC2)cnn1-c1ccc(C)c(C)c1`: the “activity, negative = inhibition” value was 17.7% (inactive).

By AC50 is commonly meant the concentration at which the activity in the assay is half-maximal.

Source of the values: PubChem BioAssay AID1851 (National Center for Advancing Translational Sciences (NCATS), 2009).
